Results from publication PMC7862700, “An all-to-all approach to the identification of sequence-specific readers for epigenetic DNA modifications on cytosine”.

How the values were obtained:
Experiment in all cases: DAPPL (digital affinity profiling via proximity ligation, sequencing); 10 mM Tris-HCl pH 7.5, 50 mM NaCl, 1 mM DTT, 4% glycerol, room temperature, 30 min; GST-TFs on glutathione beads, 16-mer random dsDNA library, 0.1% formaldehyde crosslink after washing; high values mean tight binding
Conditions in all cases: protein: recombinant; tags: N-terminal GST; dsDNA, one strand shown
FLI1 = target: T1, FLI1 (Homo sapiens, UniProt Q01543 1-452)
T1 sequence: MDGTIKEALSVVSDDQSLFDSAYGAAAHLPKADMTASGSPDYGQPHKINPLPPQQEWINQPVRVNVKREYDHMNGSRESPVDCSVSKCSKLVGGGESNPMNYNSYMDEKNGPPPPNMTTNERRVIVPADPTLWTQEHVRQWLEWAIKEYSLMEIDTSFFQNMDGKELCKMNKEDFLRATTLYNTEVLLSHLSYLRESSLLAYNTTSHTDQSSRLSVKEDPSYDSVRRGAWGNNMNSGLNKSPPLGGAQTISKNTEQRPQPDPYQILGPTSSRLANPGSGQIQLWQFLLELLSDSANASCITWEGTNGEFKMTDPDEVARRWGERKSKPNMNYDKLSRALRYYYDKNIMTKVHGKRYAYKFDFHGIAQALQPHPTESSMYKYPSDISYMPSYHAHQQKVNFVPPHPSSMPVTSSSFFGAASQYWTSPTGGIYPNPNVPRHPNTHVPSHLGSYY
How it was run: (§1)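 Binding signal is defined as a hexamer's read frequency for one factor over its frequency for the tag-only sample. To obtain reads, GST-fused human transcription factors were expressed in yeast, captured on glutathione beads, barcoded with DNA and pooled with that sample. Pools met 200 nmole of a 16-mer random double-stranded DNA library in Tris/NaCl/DTT/glycerol buffer for 30 min at room temperature before washing, 0.1% formaldehyde crosslinking, proximity ligation (BsaI/T4 ligase, 1 h, 37 °C), PCR and Illumina NextSeq500 sequencing.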

ELK1 = target: T2, ELK1 (Homo sapiens, UniProt P19419 1-428)
T2 sequence: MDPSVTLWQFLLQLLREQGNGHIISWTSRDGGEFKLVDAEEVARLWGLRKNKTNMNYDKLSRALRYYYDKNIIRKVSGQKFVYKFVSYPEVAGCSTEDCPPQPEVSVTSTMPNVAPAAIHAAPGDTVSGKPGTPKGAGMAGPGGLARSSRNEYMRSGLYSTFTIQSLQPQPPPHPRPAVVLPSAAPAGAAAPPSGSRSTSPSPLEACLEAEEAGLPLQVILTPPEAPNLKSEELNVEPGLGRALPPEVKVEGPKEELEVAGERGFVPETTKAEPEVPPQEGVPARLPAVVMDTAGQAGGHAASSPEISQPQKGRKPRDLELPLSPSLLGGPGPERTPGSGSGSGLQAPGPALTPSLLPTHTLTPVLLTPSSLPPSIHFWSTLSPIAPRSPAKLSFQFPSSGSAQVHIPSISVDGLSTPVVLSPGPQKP
How it was run: as §1

GABPA = target: T3, GABPA (Homo sapiens, UniProt Q06546 1-454)
T3 sequence: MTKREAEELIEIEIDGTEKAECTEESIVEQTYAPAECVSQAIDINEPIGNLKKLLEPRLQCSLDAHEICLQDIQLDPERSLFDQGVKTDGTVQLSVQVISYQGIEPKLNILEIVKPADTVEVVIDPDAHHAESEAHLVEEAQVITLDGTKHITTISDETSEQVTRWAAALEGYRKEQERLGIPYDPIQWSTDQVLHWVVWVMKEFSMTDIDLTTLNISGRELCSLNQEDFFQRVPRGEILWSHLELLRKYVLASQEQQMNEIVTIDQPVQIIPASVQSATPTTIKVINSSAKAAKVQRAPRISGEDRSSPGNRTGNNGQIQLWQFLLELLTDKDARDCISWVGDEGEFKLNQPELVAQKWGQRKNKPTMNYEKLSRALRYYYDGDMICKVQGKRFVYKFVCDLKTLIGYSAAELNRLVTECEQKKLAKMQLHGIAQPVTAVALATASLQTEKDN
How it was run: as §1

ELF1 = ELF1 (Homo sapiens, UniProt P32519 1-619)
ELF1, sequence (P32519 whole entry): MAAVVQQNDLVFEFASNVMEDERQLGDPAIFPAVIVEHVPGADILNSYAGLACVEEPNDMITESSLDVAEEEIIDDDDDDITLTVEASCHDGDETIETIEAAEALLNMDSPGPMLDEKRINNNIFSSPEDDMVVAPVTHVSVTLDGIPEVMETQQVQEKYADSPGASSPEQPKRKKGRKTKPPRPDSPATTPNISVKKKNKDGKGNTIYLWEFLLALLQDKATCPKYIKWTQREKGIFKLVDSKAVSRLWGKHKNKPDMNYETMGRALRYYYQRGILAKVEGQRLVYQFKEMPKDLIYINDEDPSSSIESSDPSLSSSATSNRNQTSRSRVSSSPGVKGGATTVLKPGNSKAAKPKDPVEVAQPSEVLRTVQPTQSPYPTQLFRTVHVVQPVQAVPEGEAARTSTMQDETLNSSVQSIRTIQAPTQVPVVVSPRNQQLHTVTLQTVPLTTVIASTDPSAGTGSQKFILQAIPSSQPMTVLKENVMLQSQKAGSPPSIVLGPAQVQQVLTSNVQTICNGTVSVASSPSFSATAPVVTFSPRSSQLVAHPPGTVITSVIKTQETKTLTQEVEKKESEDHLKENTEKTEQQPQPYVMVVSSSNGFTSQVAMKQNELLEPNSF
How it was run: as §1

SPI1 = SPI1 (Homo sapiens, UniProt P17947 1-270)
How it was run: as §1

ELK3 = target: T4, ELK3 (Homo sapiens, UniProt P41970 1-407)
T4 sequence: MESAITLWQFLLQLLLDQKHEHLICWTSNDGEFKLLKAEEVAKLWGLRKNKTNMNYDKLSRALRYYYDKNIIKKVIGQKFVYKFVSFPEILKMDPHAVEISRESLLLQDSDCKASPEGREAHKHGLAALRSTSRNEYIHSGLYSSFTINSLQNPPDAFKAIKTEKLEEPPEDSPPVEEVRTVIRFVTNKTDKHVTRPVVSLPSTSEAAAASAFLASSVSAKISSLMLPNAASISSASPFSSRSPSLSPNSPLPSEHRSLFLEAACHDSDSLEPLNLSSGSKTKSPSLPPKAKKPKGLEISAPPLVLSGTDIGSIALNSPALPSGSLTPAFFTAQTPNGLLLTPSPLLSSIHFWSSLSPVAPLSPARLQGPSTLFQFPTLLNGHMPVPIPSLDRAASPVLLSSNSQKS
How it was run: as §1

ETV5 = ETV5 (Homo sapiens, UniProt P41161 1-510)
ETV5, sequence (P41161 whole entry): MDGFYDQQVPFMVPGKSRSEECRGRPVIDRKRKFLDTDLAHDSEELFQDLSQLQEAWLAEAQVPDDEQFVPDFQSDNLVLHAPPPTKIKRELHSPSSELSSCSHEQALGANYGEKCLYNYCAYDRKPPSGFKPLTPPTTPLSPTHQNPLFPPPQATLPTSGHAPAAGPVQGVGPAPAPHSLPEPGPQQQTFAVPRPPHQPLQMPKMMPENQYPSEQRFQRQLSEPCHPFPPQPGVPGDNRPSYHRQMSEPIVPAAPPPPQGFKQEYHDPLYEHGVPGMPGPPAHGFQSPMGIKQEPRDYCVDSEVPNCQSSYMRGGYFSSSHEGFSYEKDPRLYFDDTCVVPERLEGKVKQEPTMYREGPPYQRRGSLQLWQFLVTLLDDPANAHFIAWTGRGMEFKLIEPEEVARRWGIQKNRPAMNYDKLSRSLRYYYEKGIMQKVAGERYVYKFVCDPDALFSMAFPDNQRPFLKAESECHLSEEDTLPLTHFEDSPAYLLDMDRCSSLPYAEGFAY
How it was run: as §1

ELF4 = ELF4 (Homo sapiens, UniProt Q99607 1-663)
ELF4, sequence (Q99607 whole entry): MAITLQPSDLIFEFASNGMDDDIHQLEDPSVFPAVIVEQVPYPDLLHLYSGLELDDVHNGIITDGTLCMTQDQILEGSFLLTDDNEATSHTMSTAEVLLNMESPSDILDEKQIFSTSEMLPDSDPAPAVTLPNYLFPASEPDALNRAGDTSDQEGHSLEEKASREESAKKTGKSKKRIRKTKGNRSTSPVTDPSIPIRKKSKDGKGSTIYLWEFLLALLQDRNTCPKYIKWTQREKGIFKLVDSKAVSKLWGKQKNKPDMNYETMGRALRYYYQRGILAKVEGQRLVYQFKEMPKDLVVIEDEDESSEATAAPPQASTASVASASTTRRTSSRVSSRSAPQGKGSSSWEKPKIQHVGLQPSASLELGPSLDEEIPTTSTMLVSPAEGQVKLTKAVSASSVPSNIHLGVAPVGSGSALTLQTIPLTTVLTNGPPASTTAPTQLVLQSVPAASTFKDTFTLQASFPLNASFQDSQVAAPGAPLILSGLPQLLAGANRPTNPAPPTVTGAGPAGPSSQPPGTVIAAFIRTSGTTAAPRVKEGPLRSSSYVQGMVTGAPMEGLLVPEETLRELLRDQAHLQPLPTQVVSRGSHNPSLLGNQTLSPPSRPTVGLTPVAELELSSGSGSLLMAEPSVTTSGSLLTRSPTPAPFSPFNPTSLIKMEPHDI
How it was run: as §1

ELF3 = target: T5, ELF3 (Homo sapiens, UniProt P78545 1-371)
T5 sequence: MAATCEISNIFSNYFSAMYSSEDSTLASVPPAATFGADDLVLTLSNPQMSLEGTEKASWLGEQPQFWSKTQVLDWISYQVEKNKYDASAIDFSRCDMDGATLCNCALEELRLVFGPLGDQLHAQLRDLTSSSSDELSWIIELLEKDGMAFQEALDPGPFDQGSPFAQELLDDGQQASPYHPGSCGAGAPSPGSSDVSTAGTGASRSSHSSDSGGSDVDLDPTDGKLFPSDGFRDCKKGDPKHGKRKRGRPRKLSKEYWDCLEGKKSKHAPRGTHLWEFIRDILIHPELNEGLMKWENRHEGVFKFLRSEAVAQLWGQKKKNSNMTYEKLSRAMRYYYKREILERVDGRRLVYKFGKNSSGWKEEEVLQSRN
How it was run: as §1

ETV1 = ETV1 (Homo sapiens, UniProt P50549 1-477)
ETV1, sequence (P50549 whole entry): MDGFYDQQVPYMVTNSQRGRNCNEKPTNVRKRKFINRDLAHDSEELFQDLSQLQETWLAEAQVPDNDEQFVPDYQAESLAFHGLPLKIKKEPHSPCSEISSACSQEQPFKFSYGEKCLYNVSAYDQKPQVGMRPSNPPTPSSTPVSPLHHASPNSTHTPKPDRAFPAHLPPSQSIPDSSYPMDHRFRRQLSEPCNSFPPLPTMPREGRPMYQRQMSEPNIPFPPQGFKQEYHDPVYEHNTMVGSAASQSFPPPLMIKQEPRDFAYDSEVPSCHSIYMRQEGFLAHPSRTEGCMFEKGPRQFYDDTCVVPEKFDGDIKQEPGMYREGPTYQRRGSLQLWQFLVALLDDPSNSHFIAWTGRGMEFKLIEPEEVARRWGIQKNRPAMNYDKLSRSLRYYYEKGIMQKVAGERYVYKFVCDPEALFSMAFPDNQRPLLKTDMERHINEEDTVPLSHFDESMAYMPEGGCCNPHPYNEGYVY
How it was run: as §1

ERF = target: T6, ERF (Homo sapiens, UniProt P50548 1-548)
T6 sequence: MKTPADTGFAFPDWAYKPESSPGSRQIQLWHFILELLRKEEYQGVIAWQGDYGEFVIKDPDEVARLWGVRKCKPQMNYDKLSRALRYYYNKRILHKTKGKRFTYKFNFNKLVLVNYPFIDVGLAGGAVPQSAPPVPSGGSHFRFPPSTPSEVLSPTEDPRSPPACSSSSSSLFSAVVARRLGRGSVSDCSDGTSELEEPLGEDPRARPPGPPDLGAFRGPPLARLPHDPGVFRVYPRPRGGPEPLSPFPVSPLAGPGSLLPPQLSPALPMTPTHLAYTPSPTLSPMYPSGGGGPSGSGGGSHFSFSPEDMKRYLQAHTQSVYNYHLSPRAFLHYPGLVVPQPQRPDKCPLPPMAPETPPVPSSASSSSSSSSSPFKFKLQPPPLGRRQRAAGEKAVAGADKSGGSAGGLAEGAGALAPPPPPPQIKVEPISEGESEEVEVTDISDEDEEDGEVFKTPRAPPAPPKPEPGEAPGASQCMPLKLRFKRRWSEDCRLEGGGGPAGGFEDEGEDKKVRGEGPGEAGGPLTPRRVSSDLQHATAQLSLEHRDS
How it was run: as §1

ETV3L = target: T7, ETV3L (Homo sapiens, UniProt Q6ZN32 1-361)
T7 sequence: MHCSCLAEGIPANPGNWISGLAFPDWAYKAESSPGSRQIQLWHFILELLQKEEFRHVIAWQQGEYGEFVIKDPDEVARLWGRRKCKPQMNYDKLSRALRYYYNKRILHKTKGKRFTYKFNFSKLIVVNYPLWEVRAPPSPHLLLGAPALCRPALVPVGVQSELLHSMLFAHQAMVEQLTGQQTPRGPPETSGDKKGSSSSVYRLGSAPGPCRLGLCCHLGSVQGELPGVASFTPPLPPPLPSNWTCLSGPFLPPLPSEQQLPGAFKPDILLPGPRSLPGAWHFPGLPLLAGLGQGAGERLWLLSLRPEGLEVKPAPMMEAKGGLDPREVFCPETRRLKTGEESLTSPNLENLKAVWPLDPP
How it was run: as §1

ETV3 = target: T8, ETV3 (Homo sapiens, UniProt P41162-2 1-143)
T8 sequence: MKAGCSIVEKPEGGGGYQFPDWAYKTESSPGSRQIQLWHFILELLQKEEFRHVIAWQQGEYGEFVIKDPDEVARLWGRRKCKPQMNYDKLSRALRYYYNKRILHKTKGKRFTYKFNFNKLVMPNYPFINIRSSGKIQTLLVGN
How it was run: as §1

ETV6 = ETV6 (Homo sapiens, UniProt P41212 1-452)
ETV6, sequence (P41212 whole entry): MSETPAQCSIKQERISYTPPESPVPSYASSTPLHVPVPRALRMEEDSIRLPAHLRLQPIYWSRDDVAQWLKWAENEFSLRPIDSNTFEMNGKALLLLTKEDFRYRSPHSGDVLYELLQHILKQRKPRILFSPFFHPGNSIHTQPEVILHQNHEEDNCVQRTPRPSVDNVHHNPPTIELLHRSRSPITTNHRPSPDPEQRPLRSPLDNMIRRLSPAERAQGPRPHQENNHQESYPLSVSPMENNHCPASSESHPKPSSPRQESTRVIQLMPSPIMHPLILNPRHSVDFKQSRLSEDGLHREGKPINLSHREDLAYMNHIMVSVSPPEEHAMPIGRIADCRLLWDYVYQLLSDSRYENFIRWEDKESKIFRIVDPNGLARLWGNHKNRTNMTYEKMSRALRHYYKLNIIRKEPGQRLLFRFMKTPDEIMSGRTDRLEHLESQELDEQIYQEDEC
How it was run: as §1

GCAAAC
binding signal (FLI1): 1.04 fold enrichment (6-mer frequency, TF over GST control)
binding signal (ELK1): 1.03 fold enrichment (6-mer frequency, TF over GST control)
binding signal (GABPA): 1.01 fold enrichment (6-mer frequency, TF over GST control)
binding signal (ELF1): 1.01 fold enrichment (6-mer frequency, TF over GST control)
binding signal (SPI1): 1.07 fold enrichment (6-mer frequency, TF over GST control)
binding signal (ELK3): 1.04 fold enrichment (6-mer frequency, TF over GST control)
binding signal (ETV5): 1.01 fold enrichment (6-mer frequency, TF over GST control)
binding signal (ELF4): 1.06 fold enrichment (6-mer frequency, TF over GST control)
binding signal (ELF3): 1.13 fold enrichment (6-mer frequency, TF over GST control)
binding signal (ETV1): 1.03 fold enrichment (6-mer frequency, TF over GST control)
binding signal (ERF): 1.01 fold enrichment (6-mer frequency, TF over GST control)
binding signal (ETV3L): 1.05 fold enrichment (6-mer frequency, TF over GST control)
binding signal (ETV3): 1.04 fold enrichment (6-mer frequency, TF over GST control)
binding signal (ETV6): 1.06 fold enrichment (6-mer frequency, TF over GST control)
